# Screening results deposited in PubChem BioAssay by National Center for Advancing Translational Sciences (NCATS).
# TDP1 cell noCPT: qHTS for Inhibitors of human tyrosyl-DNA phosphodiesterase 1 (TDP1): qHTS in cells in absence of CPT. DT40 Tdp1-/- hTDP1 cells, no CPT, ATP luminescence, 48 h. Potency, µM (series often up to 46.2 µM), usual class: inhibitors. 420,000 tested, 15% active. AID 686978, 2013; also: nearly all actives have a fitted effect of over 55% in size
#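 Stably hTDP1-transfected Tdp1-null chicken DT40 cells were treated with library compounds minus camptothecin and grown for at least 48 hr at 37 °C, after which cellular ATP was quantified by luminescence.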
# TDP1 cell CPT: growth inhibition of DT40 Tdp1-/-;hTDP1 cells with camptothecin (screen for TDP1 inhibitors); 420,000 tested, 12% active; chicken DT40 Tdp1-/-;hTDP1 cells + 20 nM CPT, ATP luminescence, 48 h; Potency, µM (highest dose often 46.2 µM), hits mostly inhibitors; also: nearly all actives have a fitted effect of over 55% in size
#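 Chicken DT40 Tdp1-/- cells stably complemented with human TDP1 were seeded at 400 cells/well in medium containing 20 nM camptothecin, exposed to pin-transferred compounds, and grown at 37 °C for at least 48 hr. Viability was read as ATP luminescence.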
# HT1080 IDH1KD tx: HT-1080 IDH1 knockdown cell toxicity (counter line) | HT-1080 IDH1 knockdown viability, ATP luminescence, 48 h | Potency, µM (doses to about 46.1 µM), actives largely listed as cytotoxic | 360,000 tested, 2% active | AID 686971
#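 After a 2 h attachment period, IDH1KD HT-1080 cells took pin-transferred compound for 48 h at 37 °C; ATP-based luminescence after 10 min room-temperature reagent incubation reported viability.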
# 12-LOX inh: ALOX12 (human) lipoxygenase inhibition | Potency, µM (titrated, usually from 108 µM), actives largely listed as inhibitors | P18054 | 580,000 tested, 1.1% active | purified 12hLO, xylenol orange hydroperoxide absorbance
# Target sequence (P18054 whole entry, looked up): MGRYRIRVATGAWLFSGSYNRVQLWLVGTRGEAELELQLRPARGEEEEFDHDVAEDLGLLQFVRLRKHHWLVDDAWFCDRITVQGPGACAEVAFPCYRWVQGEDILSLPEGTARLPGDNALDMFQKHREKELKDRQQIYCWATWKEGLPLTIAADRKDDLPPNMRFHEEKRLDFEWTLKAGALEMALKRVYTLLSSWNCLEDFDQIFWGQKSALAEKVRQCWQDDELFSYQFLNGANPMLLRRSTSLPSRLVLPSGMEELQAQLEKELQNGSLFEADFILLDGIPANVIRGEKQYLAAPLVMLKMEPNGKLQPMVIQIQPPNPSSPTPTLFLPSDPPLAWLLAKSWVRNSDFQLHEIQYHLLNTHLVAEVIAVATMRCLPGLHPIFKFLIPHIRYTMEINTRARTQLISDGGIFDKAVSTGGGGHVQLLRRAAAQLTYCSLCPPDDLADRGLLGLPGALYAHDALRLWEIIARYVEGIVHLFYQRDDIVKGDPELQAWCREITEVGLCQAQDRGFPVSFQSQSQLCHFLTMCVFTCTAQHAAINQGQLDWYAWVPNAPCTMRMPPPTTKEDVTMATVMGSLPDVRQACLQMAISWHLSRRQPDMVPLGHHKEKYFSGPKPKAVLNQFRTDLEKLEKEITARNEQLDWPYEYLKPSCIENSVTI
#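 Purified human 12hLO at 150 nM in 25 mM Hepes, 0.01% Triton X-100, pH 7.0, preincubated 15 min at room temperature with compound. Reaction started with 40 uM arachidonic acid, 30 min at room temperature. Hydroperoxide measured by Fe-xylenol orange, 573/405 nm absorbance ratio.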
# HT1080-NT tox: kills 2HG-producing HT-1080-NT fibrosarcoma cells. HT-1080-NT fibrosarcoma viability, CellTiter-Glo ATP luminescence, 48 h. Potency, µM (series often up to 46.1 µM), most hits filed as cytotoxic. 360,000 tested, 1.6% active;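 also: NT is the 2HG producing partner of a matched IDH1 knockdown line; nearly all actives have a fitted effect of over 55% in size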
#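 Luminescent CellTiter-Glo readout after 48 hours of compound exposure at 37 degrees C defined viability of HT-1080-NT cells. Activity was normalized to DMSO wells and cell-free media wells; concentration-response curves were fitted and assigned curve classes.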
# IL1B secr inh: blocks inflammasome-driven IL-1 beta release | THP-1 LPS/ATP IL-1B secretion, AlphaLISA, 16 h; hits give low values | AID 743279 | activity change, % at 57.5 µM | 360,000 tested, 4.7% active; in the data active = activity change below about -50%; inconclusive = mostly about -30% to -49%
#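 Secreted IL-1B measured by AlphaLISA bead assay after 16 h compound exposure of THP-1 cells; compounds (final up to 57.5 uM) added 1 h before LPS (250 ng/mL) and ATP (1.25 mM) stimulation; lower signal means less secretion.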
# Hits are given with their value; - = inactive; ? = inconclusive; . = no result given; ! = a repeat was not active; [ ] = another dose, or the depositor's remark. This excerpt belongs to a sample that is enriched for hits. Unless noted, calls follow the shape of the dose curve; as a rule, active = well fitted curve in the direction sought with a large enough effect; inconclusive = small, poorly fitted or top-dose-only effect, or another doubt; inactive = no such curve, though single readings can be large; an effect the other way counts as inactive or inconclusive.
SMILES,TDP1 cell noCPT,TDP1 cell CPT,HT1080 IDH1KD tx,12-LOX inh,HT1080-NT tox,IL1B secr inh
COc1ccc(CCNC(=O)c2ccc(OCc3c(C)noc3C)c(OC)c2)cc1,-,-,-,-,-,-
Cc1sc2ccn(C)c(=O)c2c1C(=O)NCc1ccc(F)cc1Cl,.,.,.,-,.,.
Cc1ccc(-n2c(O)c(C=Nc3cc(C)on3)c3ccccc3c2=O)c(C)c1,4.61µM,1.64µM,-,-,-,-
CNc1ccccc1C(=O)N1CCc2c([nH]c3ccccc23)C1=O,-,?,.,.,.,.
Nc1nonc1C(=O)NCCNCc1ccccc1OCc1ccc(F)cc1,16.4µM,23.1µM,?,-,?,-
O=C(Nc1ccc2c(c1)OCO2)Nc1ccc2c(c1)OCO2,-,-,-,-,-,-
O=C(NCCC(=O)N(CCc1ccccc1)Cc1ccccc1)c1ccc(Br)cc1,26µM,?,-,-,-,-
CC(=O)N1CCCC1c1nc2ccccc2n1Cc1cccc(Cl)c1 (stereo not given),?,-,.,-,.,.
Cc1ccc(CNC(=O)c2ccc(CN3C(=O)NC4(CCOCC4)C3=O)cc2)cc1,.,.,.,-,.,.
O=[N+]([O-])c1cc(C(F)(F)F)cc([N+](=O)[O-])c1NCCN1CCNCC1,20.6µM,20.6µM,-,-,-,-
CNS(=O)(=O)c1cccc(C(=O)NCC(c2cccs2)N(C)C)c1 (stereo not given),-,-,-,-,-,-
COc1ccc(C(=O)/C=C/c2ccc(C(F)(F)F)cc2)cc1F,.,.,.,-,.,.
COCC(=O)N(c1ccc(OC)cc1OC)C1C=CS(=O)(=O)C1 (stereo not given),.,.,.,-,.,.
CC(=O)N1CCCc2cc(S(=O)(=O)N3CCCC(C(=O)NCc4ccccc4)C3)ccc21 (stereo not given),26µM!,?,-,-,-,-
CCCN1C(CC(C)C)=NS(=O)(=O)c2cc(NC(=O)C(C)C)ccc21,.,.,.,-,.,.
CCCCOc1ccccc1C1CC(=O)NC2=C1C(=O)CCC2 (stereo not given),1.6µM,1.6µM,1.6µM,-,2.3µM,-
CC(C)(C)c1cc(C(=O)NNc2ccc(OC(F)(F)F)cc2)n(Cc2ccccc2)n1,?,-,7.3µM,?,?,.
COC(=O)C[C@@H]1C=C[C@H](NS(=O)(=O)c2cccc(F)c2)[C@@H](CO)O1,-,-,-,-,?,-
Cc1ccc(CN(Cc2ccco2)C(=O)c2oc3ccc(C)cc3c2C)cc1,14.6µM,?,.,-,.,.
Cc1ccc(SC[C@H](C)CN2CC[C@H](O)CCC2=O)cc1,-,-,.,.,.,.
Cc1cccc2c1Sc1ccc(Cl)cc1CC2N1CCNCC1 (stereo not given),18µM,16µM,?,.,23µM,-99
CC(=O)c1c(C)oc2ccc(N(C(C)=O)S(=O)(=O)c3ccc(F)cc3C)cc12,16µM,12µM,-,-,-,-
Cc1c(NC(=O)CSc2nnc(-c3cccc(Cl)c3)o2)c(=O)n(-c2ccccc2)n1C,-,-,-[9.24 µM],-,-,-
COC(=O)c1cc(=O)nc2sc(-c3ccc(F)cc3)nn12,?,23µM,-,.,-,-
COc1ccc(CN2CC(N3CCc4ccccc43)C2)cc1,.,.,.,-[6.33 µM],.,.
SMILES,TDP1 cell noCPT,TDP1 cell CPT,HT1080 IDH1KD tx,12-LOX inh,HT1080-NT tox,IL1B secr inh
O=C(CCCn1c(=O)c2ccccc2n(CC(=O)NCc2ccco2)c1=O)NCc1ccco1,?,-,-,-,-,-
CC[N+](CC)(CC)CCOc1ccc(/C=C\c2ccccc2)cc1,2.11µM,2.66µM,.,-,.,.
CN(C)c1cc(CNC(=O)Cc2ccccc2F)ccn1,.,.,.,-,.,.
O=C(CCS(=O)(=O)c1ccc(F)cc1)Nc1nnc(-c2ccc(F)cc2)o1,16µM,13µM,-,-,-,?
CCc1ccc(-n2c(=O)c3c4c(sc3n(CC(=O)c3ccc(Br)cc3)c2=O)CCC4)cc1,3.7µM,5.8µM,.,-,.,.
O=C(c1cnccn1)N1CCN2C(=O)N(C3CCOCC3)C[C@H]2C1,.,.,.,-,.,.
COc1cc(C(=O)N/C(=C/c2ccc(F)cc2)C(=O)NC(C(=O)O)c2ccccc2)cc(OC)c1OC (stereo not given),-,-,-,-,-,-
COC(=O)[C@H](CC(C)C)N(CCCc1cn(CC2CCCCC2)nn1)S(=O)(=O)c1ccccc1Br,.,.,.,-,.,.
Cn1[nH]c(-c2ccccc2)c(/C=N/O)c1=O,16.4µM,?,-,-,-,-
Cc1nn(Cc2ccc(Cl)cc2)c(C)c1NC(=O)C1CC=CCC1C(=O)O (stereo not given),16µM,?,-,-,-,-
CCOCCn1c(-n2nc(C)cc2C)nc2c1c(=O)n(CCc1ccccc1)c(=O)n2C,.,.,.,-,.,.
CCn1cc(C(=O)O)c(=O)c2cnc(N3CCN(C(=S)Nc4ccccc4C(F)(F)F)CC3)nc21,29µM,-,-,-,-,-
O=S(=O)(c1cccs1)N1CCCCC1,-,-,-,-,-,-
COc1ccc(CN(Cc2ccccc2)C(=O)CN2CCN(C)CC2)cc1COc1ccc(NC(C)=O)cc1,17.8µM,?,-,.,-,.
CC(=O)Nc1ccc(NC(=O)c2cc([N+](=O)[O-])cc([N+](=O)[O-])c2)cc1,-,?,-,-,-,-
Cn1nccc1-c1ccn[nH]1,.,.,.,-,.,.
O=C(c1cc(Cl)ccc1F)N1CCC(c2n[nH]c(=O)n2-c2ccccc2)CC1,.,.,.,-,.,.
Cn1c(C(=O)N2CCCC2)cc2c(=O)n(C)c3ccccc3c21,-,-,-,-,-,-
Cc1ccccc1C(=O)N(CC(=O)Nc1sc(C)c(C)c1C(N)=O)C1CCCC1,15µM,?,-,-,-,-
O=C(CCCc1nc(-c2ccccc2)no1)Nc1cc(C(F)(F)F)cc(C(F)(F)F)c1,23.1µM,?,.,-,.,.
Cc1ccc2cc3cc(C(=O)N4CCCCC4C)oc3nc2c1 (stereo not given),?,?,-,-,-,-77.5
CCOc1ccc(CN(C)CC(O)COCc2ccc(OC)cc2)cc1OC (stereo not given),.,.,.,-,.,.
COCCn1cc(-c2csc(N)n2)c2ccccc21,?,-,-,?,-,-
COCCNC(=O)C1COC2(CCN(C(=O)c3ccccc3Cl)CC2)N1C(=O)c1ccccc1C (stereo not given),.,.,.,-,.,.
CC(C)(C)OC(=O)N[C@@H](C(=O)OC(C)(C)C)c1ccc2ccccc2c1,23µM,?,-,-,-,-
Cc1cc(C)c(Cc2c(C)nc3c(C(=O)NCc4ccco4)cnn3c2C)c(C)c1,8.2µM,7.31µM,-,?,-,-
COc1cccc(N2CCN(C(=O)c3oc4ccccc4c3NC(=O)Cc3ccc(OC)c(OC)c3)CC2)c1,?,16µM,-,-,-,-
CC(=O)NCCNc1ncnc2ccc(-c3ccc4c(c3)OCO4)cc12,?,16.4µM,.,-,.,.
